Measured values published in PubChem BioAssay (EPA / NIEHS).
Records with an inconclusive call do not appear. Some structures have more than one record in an assay (separate samples or runs), and their calls can disagree. Activity calls are given as the source filed them. The calls were made as follows, unless noted: active = hit-call score of the fitted dose curve at least 0.9, where 1 is the maximum; inactive = score below 0.9.

Tests used:
[1] = target: Estrogen receptor (Homo sapiens) (UniProt P03372); test: CCTE_Deisenroth_AIME_384WELL_LUC_Active: CCTE's 384-well Estrogen Receptor Transactivation Assay with AIME metabolic competence (ERTA luciferase; metabolism positive), Deisenroth Lab (AID 2284030; active = hit-call score of the fitted dose curve at least 0.9, where 1 is the maximum)
Estrogen receptor (Homo sapiens), sequence (P03372 whole entry, looked up): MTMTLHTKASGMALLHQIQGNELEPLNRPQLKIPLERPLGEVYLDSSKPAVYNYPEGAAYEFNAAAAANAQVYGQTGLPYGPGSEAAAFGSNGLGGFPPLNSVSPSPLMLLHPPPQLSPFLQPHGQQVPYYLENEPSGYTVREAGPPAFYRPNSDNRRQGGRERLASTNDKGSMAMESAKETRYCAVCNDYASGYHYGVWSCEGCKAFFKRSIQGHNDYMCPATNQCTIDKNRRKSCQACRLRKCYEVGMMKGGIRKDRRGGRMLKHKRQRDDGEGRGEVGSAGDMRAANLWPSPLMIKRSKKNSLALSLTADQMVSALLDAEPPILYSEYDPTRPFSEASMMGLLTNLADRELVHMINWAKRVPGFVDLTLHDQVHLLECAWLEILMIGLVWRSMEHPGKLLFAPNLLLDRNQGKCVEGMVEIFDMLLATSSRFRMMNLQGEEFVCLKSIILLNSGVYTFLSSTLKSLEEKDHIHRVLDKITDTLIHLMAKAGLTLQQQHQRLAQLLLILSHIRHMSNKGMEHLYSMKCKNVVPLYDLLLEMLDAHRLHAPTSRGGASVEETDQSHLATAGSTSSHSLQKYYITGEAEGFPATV
Procedure, shortened: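 Chemicals (10-point, 0.002-200 uM) were first incubated 2 hours with alginate-immobilized induced male Sprague Dawley rat liver S9. The conditioned medium was then applied to VM7Luc4E2 cells for 24 hours, with ER luciferase induction read by luminescence relative to 17beta-estradiol.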

[2] = CCTE_Shafer_MEA_acute_burst_percentage_std: CCTE's Neural Acute Assay for Standard Deviation of Burst Percentage, Shafer Lab (AID 2284018);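 also: fitted in the negative direction so actives lower burst percentage SD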
Procedure, shortened: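 Primary rat cortical neurons on 16-electrode MEA wells were recorded 40 min at baseline (DIV 13 or 15), then 40 min after compound (0.03-40 uM), at 37 C. Well value is SD across electrodes of spikes-in-bursts/total spikes; endpoint is percent change, DMSO-referenced.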

[3] = CCTE_Shafer_MEA_acute_per_network_burst_spike_number_std: CCTE's Neural Acute Assay for Standard Deviation of Number of Spikes in a Network Burst, Shafer Lab (AID 2284020);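 also: fitted for decrease in spike-number SD versus DMSO so actives lower it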
Procedure, shortened: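 Acute MEA exposure, rat cortical neurons, 0.03-40 uM. Per-well % change versus own baseline; DMSO as negative control.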

[4] = CCTE_Shafer_MEA_acute_per_network_burst_electrodes_number_mean: CCTE's Neural Acute Assay for Mean Number of Electrodes in a Network Burst, Shafer Lab (AID 2284021);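 also: curves fitted for decreases only so hits reduce electrodes per burst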
Procedure, shortened: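 Rat primary cortical neurons on 48-well MEAs, DIV 13 or 15, were treated at 0.03-40 uM. Spikes were detected at 8x rms noise and recorded at 37 C. The mean electrodes per network burst in a 40 min exposure recording was expressed as percent change from a 40 min baseline.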

[5] = CCTE_Shafer_MEA_acute_network_burst_percentage: CCTE's Neural Acute Assay for Percentage of Network Bursts, Shafer Lab (AID 2284022);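 also: curves fitted for loss so actives lower network burst percentage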
Procedure, shortened: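 Rat primary cortical neuron networks on 48-well MEA plates, DIV 13 or 15, treated acutely with compound (0.03-40 uM, at least three wells). Percent of spikes within network bursts compared between 40-min recordings before and during exposure at 37 C, expressed as percent change.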

[6] = CCTE_Shafer_MEA_acute_cross_correlation_area: CCTE's Neural Acute Assay for Area of Cross Correlation, Shafer Lab (AID 2284024);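 also: curves fitted for loss of cross-correlation area so actives lower synchrony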
Procedure, shortened: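 Rat primary cortical neurons on 48-well MEA, DIV 13 or 15; compounds 0.03-40 uM. Baseline and post-exposure 40 min recordings at 37 C; percent change in area under pooled inter-electrode cross-correlation near zero lag, relative to DMSO.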

[7] = CCTE_Shafer_MEA_acute_synchrony_index: CCTE's Neural Acute Assay for Synchrony, Shafer Lab (AID 2284027);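 also: network synchrony index of spontaneous spiking in primary rat cortical neurons on MEAs; fitted for loss of signal so actives lower synchrony relative to DMSO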
Procedure, shortened: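 Acute exposure of rat primary cortical neurons (DIV 13 or 15) at 0.03-40 uM. Synchrony index, 40 min before vs after, as % change relative to DMSO control.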

[8] = CCTE_Shafer_MEA_dev_firing_rate_mean: CCTE's Neural Network Formation Assay for Mean Firing Rate, Shafer Lab (AID 2284031);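 also: AUC of well mean spike rate recorded on DIV 5 7 9 and 12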
Procedure, shortened: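 Extracellular spike frequency, AUC over DIV 5–12 recordings, in rat cortical neuron MEA cultures dosed from plating; loss direction vs DMSO.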

O=c1n(CC2CO2)c(=O)n(CC2CO2)c(=O)n1CC1CO1 (stereo not given)
outcome [1]: inactive

CCOC(=O)c1ccc(C2CCC(NC[C@H](O)COc3ccc(O)c(NS(C)(=O)=O)c3)CC2)cc1 (stereo not given in full)
outcome [2]: inactive | outcome [3]: inactive | outcome [4]: inactive | outcome [5]: inactive | outcome [6]: inactive | AC50 [7]: 28.8 µM (active)

CCCCCCCCO
outcome [1]: inactive

NC(=O)NO
outcome [8]: inactive

Cn1cnc([N+](=O)[O-])c1Sc1ncnc2nc[nH]c12
outcome [2]: inactive | outcome [3]: inactive | outcome [4]: inactive | outcome [5]: inactive | outcome [6]: inactive | outcome [7]: inactive

O=P(OC(CCl)CCl)(OC(CCl)CCl)OC(CCl)CCl
AC50 [2]: 31.6 µM (active) | outcome [2]: inactive | outcome [3]: inactive | outcome [4]: inactive | outcome [5]: inactive | outcome [6]: inactive | AC50 [7]: 23 µM (active) | outcome [7]: inactive | outcome [8]: inactive

O=c1[nH]c2ccc(S(=O)CCN3CCC(Cc4ccc(F)cc4)CC3)cc2o1 (stereo not given)
outcome [1]: inactive

O=C1CCC(N2C(=O)c3ccccc3C2=O)C(=O)N1 (stereo not given)
outcome [8]: inactive

CCCC(=O)OCC
outcome [1]: inactive

O=C(O)c1cc(N=Nc2ccc(S(=O)(=O)Nc3ccccn3)cc2)ccc1O
outcome [2]: inactive | outcome [3]: inactive | outcome [4]: inactive | outcome [5]: inactive | outcome [6]: inactive | outcome [7]: inactive

CCCCCCCCCCCCc1ccccc1
outcome [2]: inactive | outcome [3]: inactive | outcome [4]: inactive | outcome [5]: inactive | outcome [6]: inactive | outcome [7]: inactive

CC(C)=CCCC(C)=CC=O
outcome [2]: inactive | outcome [3]: inactive | outcome [4]: inactive | outcome [5]: inactive | outcome [6]: inactive | outcome [7]: inactive

Cn1c(=O)cc(Oc2ccc(F)cc2F)c2cnc(NCC(C)(C)O)nc21
outcome [1]: inactive

CNCc1ccc(NC(=O)c2c[nH]c3c2C(=O)CCC3)cc1
outcome [8]: inactive

CCCCCCc1ccc(O)cc1O
AC50 [2]: 27.8 µM (active) | AC50 [3]: 15.9 µM (active) | AC50 [4]: 8.5 µM (active) | outcome [5]: inactive | outcome [6]: inactive | AC50 [7]: 6.73 µM (active)

On1ccccc1=S
outcome [2]: inactive | outcome [3]: inactive | outcome [4]: inactive | outcome [5]: inactive | outcome [6]: inactive | outcome [7]: inactive

COc1ccc2sc(C(=O)Nc3nnn[nH]3)c(OC(C)C)c2c1
outcome [2]: inactive | outcome [3]: inactive | outcome [4]: inactive | outcome [5]: inactive | outcome [6]: inactive | outcome [7]: inactive | outcome [1]: inactive

CCCN(C1CCN(C(=O)C2CCNCC2)CC1)[C@@H]1CCc2ccc(OC)cc2C1
AC50 [2]: 33.1 µM (active) | outcome [3]: inactive | AC50 [4]: 5 µM (active) | AC50 [5]: 7.55 µM (active) | outcome [6]: inactive | AC50 [7]: 17.7 µM (active)

Nc1nc2ncc(CNc3ccc(C(=O)N[C@@H](CCC(=O)O)C(=O)O)cc3)nc2c(=O)[nH]1
outcome [8]: inactive

Cc1[nH]cnc1C[C@H]1CCc2c(C)c3ccccc3n2C1=O
outcome [2]: inactive | outcome [3]: inactive | AC50 [4]: 17.8 µM (active) | AC50 [5]: 24.2 µM (active) | outcome [6]: inactive | AC50 [7]: 8.89 µM (active)

O=C(O)CCN(C1(C(=O)NO)CCCC1)S(=O)(=O)c1ccc(Oc2ccc(F)cc2)cc1
outcome [2]: inactive | outcome [3]: inactive | outcome [4]: inactive | outcome [5]: inactive | outcome [6]: inactive | outcome [7]: inactive
